5 molecules from PubChem BioAssay (EPA / NIEHS) can be followed below.

The target of test [1] is human Retinoic Acid Receptor gamma (RARg), RARG (gene 5916) (UniProt P13631). As to the kind of experiment: ATG_RARg_TRANS: Attagene TRANS-FACTORIAL HepG2 Assay for human Retinoic Acid Receptor gamma (RARg) (AID 2283009; active = hit-call score of the fitted dose curve at least 0.9, where 1 is the maximum;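 for AC50: AC50 is for reporter induction above DMSO meaning RARg activation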). The procedure, abridged:
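HepG2, RARg-GAL4 TRANS system, 24 h exposure; reporter mRNA by RT-PCR + CE fluorescence; increase over DMSO.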

Test [2] has as its target human RAR-related Orphan Receptor gamma (RORg), RORC (gene 6097) (UniProt P51449). As to the kind of experiment: ATG_RORg_TRANS: Attagene TRANS-FACTORIAL HepG2 Assay for human RAR-related Orphan Receptor gamma (RORg) (AID 2283011; active = hit-call score of the fitted dose curve at least 0.9, where 1 is the maximum). The procedure, abridged: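 Readout: reporter transcript induction (RT-PCR, fluorescent primer extension, capillary electrophoresis) after 24 h compound exposure of transiently transfected HepG2 cells carrying a RORg-Gal4 chimera and GAL4-UAS reporters; DMSO served as baseline, with increasing signal fitted.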

Test [3] addresses Retinoic acid receptor RXR-alpha (Homo sapiens) (UniProt P19793). As to the kind of experiment: ATG_RXRa_TRANS: Attagene TRANS-FACTORIAL HepG2 Assay for human Retinoid X Receptor alpha (RXRa) (AID 2283012; active = hit-call score of the fitted dose curve at least 0.9, where 1 is the maximum). The procedure, abridged: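 Cells (HepG2) carried transiently transfected GAL4-responsive reporter units. Following a 24 h chemical incubation, reporter mRNA induction was read via RT-PCR fragment analysis; DMSO served as negative control and baseline.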

The target in test [4] is human Retinoid X Receptor beta (RXRb), RXRB (gene 6257) (UniProt P28702). The experiment in a line: ATG_RXRb_TRANS: Attagene TRANS-FACTORIAL HepG2 Assay for human Retinoid X Receptor beta (RXRb) (AID 2283013; active = hit-call score of the fitted dose curve at least 0.9, where 1 is the maximum). The procedure, abridged: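 Multiplexed TRANS reporter assay in HepG2; 24 h dosing; reporter mRNA by RT-PCR/CE fluorescence; gain-of-signal relative to DMSO.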
Read-out in test [5]: E-selectin (Homo sapiens) (UniProt P16581)
The experiment in a line: BSK_3C_Eselectin: BioMAP Diversity Plus: 3C Assay for Eselectin Biomarker Activity (AID 2283015).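 For outcome: cell surface E-selectin protein quantified by ELISA 24 h after dosing.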 As to conditions: primary human endothelial cells (HUVEC); actives raise or lower the signal. The procedure, abridged: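 Primary human umbilical vein endothelial cells (3C system) were dosed with chemical and cell-surface E-selectin measured by ELISA 24 h later. Bidirectional curve fitting used DMSO as negative control and baseline.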

Read-out in test [6]: Interleukin-1 alpha (IL1a), IL1A (gene 3552)
The experiment in a line: BSK_BE3C_IL1a: BioMAP Diversity Plus: BE3C Assay for Interleukin-1 alpha (IL1a) Biomarker Activity (AID 2283016). As to conditions: primary human bronchial epithelial cells; actives raise or lower the signal. The procedure, abridged: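 Cultures of primary human bronchial epithelial cells receive test chemical. After 24 h, IL-1a is quantified by ELISA, while parallel wells are fixed in TCA and SRB-stained for total protein. Changes in either direction are fitted relative to DMSO.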

Read-out in test [7]: Monocyte Chemoattractant Protein-1 (MCP1), CCL2 (gene 6347)
The experiment in a line: BSK_3C_MCP1: BioMAP Diversity Plus: 3C Assay for Monocyte Chemoattractant Protein-1 (MCP1) Biomarker Activity (AID 2283017). The settings on record: primary human endothelial cells (HUVEC); actives raise or lower the signal. A digest of the protocol:
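Primary human umbilical vein endothelial cells (3C system) were exposed to test chemical for 24 h, after which MCP-1 was quantified by ELISA. Activity was fitted bidirectionally against DMSO as negative control and baseline.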

Read-out in test [8]: Monocyte Chemoattractant Protein-1 (MCP1), CCL2 (gene 6347)
The experiment in a line: BSK_4H_MCP1: BioMAP Diversity Plus: 4H Assay for Monocyte Chemoattractant Protein-1 (MCP1) Biomarker Activity (AID 2283018). As to conditions: primary human endothelial cells (HUVEC); actives raise or lower the signal. A digest of the protocol: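 Readout: MCP-1 ELISA on compound-treated HUVEC, sampled 24 h post-dosing. Baseline and negative control DMSO; bidirectional fit. Overt toxicity checked alongside by sulforhodamine B protein staining at time of biomarker measurement.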

Read-out in test [9]: Human Leukocyte Antigen - DR isotype (HLADR), HLA-DRA (gene 3122)
As to the kind of experiment: BSK_3C_HLADR: BioMAP Diversity Plus: 3C Assay for Human Leukocyte Antigen - DR isotype (HLADR) Biomarker Activity (AID 2283019).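 For outcome: ELISA of cell-surface HLA-DR on HUVEC 24 h after dosing.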 As to conditions: primary human endothelial cells (HUVEC); actives raise or lower the signal. A digest of the protocol:
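Primary human umbilical vein endothelial cells (3C system) were dosed with compound and cell-surface HLA-DR was quantified by ELISA at 24 h. Activity was fitted bidirectionally against DMSO as negative control and baseline.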

Read-out in test [10]: Interleukin-8 (IL8), CXCL8 (gene 3576)
The experiment in a line: BSK_3C_IL8: BioMAP Diversity Plus: 3C Assay for Interleukin-8 (IL8) Biomarker Activity (AID 2283020). The settings on record: primary human endothelial cells (HUVEC); actives raise or lower the signal. A digest of the protocol: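 Human vascular endothelial cells (umbilical vein) in the 3C system; IL-8 level detected by ELISA at 24 h post-dose, with DMSO as baseline.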

Read-out in test [11]: Monokine induced gamma interferon (MIG), CXCL9 (gene 4283)
The experiment in a line: BSK_3C_MIG: BioMAP Diversity Plus: 3C Assay for Monokine induced gamma interferon (MIG) Biomarker Activity (AID 2283021).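 For AC50: MIG protein level measured by immunoassay in the treated endothelial cultures.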 As to conditions: primary human endothelial cells (HUVEC); actives raise or lower the signal. The procedure, abridged:
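After 24 h of treatment, human umbilical vein endothelial cultures (3C system) had their MIG biomarker level determined by ELISA, with DMSO serving as negative control.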

Test [12] concerns the target human Vitamin D Receptor (VDR), VDR (gene 7421) (UniProt P11473). The experiment in a line: ATG_VDR_TRANS: Attagene TRANS-FACTORIAL HepG2 Assay for human Vitamin D Receptor (VDR) (AID 2283022; active = hit-call score of the fitted dose curve at least 0.9, where 1 is the maximum). The procedure, abridged: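 HepG2 cells were transiently transfected with multiple GAL4-UAS reporter units, so signal reflects exogenous chimeric receptor-Gal4 activity. After 24 h compound exposure, reporter mRNA was measured by RT-PCR, fluorescent labelling and capillary electrophoresis, fitted for gain of signal versus DMSO.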

Test [13] is described as follows: BSK_3C_SRB: Viability Assessment in the BioMAP Diversity Plus: 3C Assay (AID 2283023).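 Note: fitted both ways against DMSO so a hit may be signal rise or drop.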 As to conditions: primary human endothelial cells (HUVEC). A digest of the protocol:
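Primary human umbilical vein endothelial cells in the 3C system were read 24 h after compound dosing. Total protein was stained with 0.1% sulforhodamine B after 10% TCA fixation and read at 560 nm, with bidirectional fitting against DMSO as baseline.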

Read-out in test [14]: Matrix Metallopeptidase 1 (MMP1), MMP1 (gene 4312)
As to the kind of experiment: BSK_BE3C_MMP1: BioMAP Diversity Plus: BE3C Assay for Matrix Metallopeptidase 1 (MMP1) Biomarker Activity (AID 2283024). The settings on record: primary human bronchial epithelial cells; actives raise or lower the signal. A digest of the protocol: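 Dose cells, wait 24 h, run MMP1 ELISA; cells are human bronchial epithelial primaries. Both increases and decreases relative to DMSO counted.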

A short description of test [15]: BSK_3C_Vis: BioMAP Diversity Plus: 3C Assay for Morphology Visualization (AID 2283025).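 For AC50: light microscopy image of cell morphology used as background control.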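 Note: fitted both ways so gain or loss versus DMSO counts.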 The settings on record: primary human endothelial cells (HUVEC). The procedure, abridged:
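Endothelial cells from human umbilical vein were treated with test chemicals for 24 h and inspected by light microscopy for changes in cell conformation.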

Read-out in test [16]: Pselectin, SELP (gene 6403)
As to the kind of experiment: BSK_4H_Pselectin: BioMAP Diversity Plus: 4H Assay for Pselectin Biomarker Activity (AID 2283026). As to conditions: primary human endothelial cells (HUVEC); actives raise or lower the signal. The procedure, abridged:
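Human vascular endothelium from umbilical vein; P-selectin measured by ELISA at 24 h post-dose, with cytotoxicity checked by sulforhodamine B total-protein staining in parallel cultures (0.1% SRB after 10% TCA fixation, read at 560 nm).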

Test [17] in a line: BSK_4H_SRB: Viability Assessment in the BioMAP Diversity Plus: 4H Assay (AID 2283027).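 For AC50: curves fitted both ways versus DMSO so AC50 may be loss or gain.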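 Note: cells exposed to compound for 24 h before staining.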 As to conditions: primary human endothelial cells (HUVEC). A digest of the protocol: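 Absorbance at 560 nm of SRB-stained total protein served as the viability read-out in confluent primary human umbilical vein endothelium 24 h after chemical treatment. Curves were fitted bidirectionally against DMSO as negative control.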

Test [18] in a line: BSK_BE3C_SRB: Viability Assessment in the BioMAP Diversity Plus: BE3C Assay (AID 2283028). The settings on record: primary human bronchial epithelial cells. A digest of the protocol:
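Human primary bronchial epithelial cells were exposed to test chemicals for 24 h. Total protein in parallel cultures was then measured by staining with 0.1% sulforhodamine B after 10% TCA fixation, with absorbance read at 560 nm. Activity was fitted bidirectionally against DMSO.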

Read-out in test [19]: Thrombomodulin, THBD (gene 7056)
The experiment in a line: BSK_3C_Thrombomodulin: BioMAP Diversity Plus: 3C Assay for Thrombomodulin Biomarker Activity (AID 2283029). The settings on record: primary human endothelial cells (HUVEC); actives raise or lower the signal. A digest of the protocol:
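Thrombomodulin ELISA, human primary HUVEC, 24 h post-dose; data fitted in both directions relative to DMSO.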

Test [20] addresses human Thyroid Receptor alpha (THRa1), THRA (gene 7067) (UniProt P10827). As to the kind of experiment: ATG_THRa1_TRANS: Attagene TRANS-FACTORIAL HepG2 Assay for human Thyroid Receptor alpha (THRa1) (AID 2283014; active = hit-call score of the fitted dose curve at least 0.9, where 1 is the maximum). A digest of the protocol:
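HepG2 cells transiently transfected with multiplexed GAL4-UAS reporter units for exogenous chimeric THRa1-Gal4; reporter mRNA measured 24 h after dosing by RT-PCR, 6-FAM labelling, HpaI digestion and capillary electrophoresis. Gain-of-signal fitted versus DMSO baseline.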

Where “and” joins values, the source holds several entries; their conditions need not be identical. Equal values may be shown once. Records with an inconclusive call do not appear. Some structures have more than one record in an assay (separate samples or runs), and their calls can disagree. Calls of active or inactive are those of the source. Rule for the calls, unless noted: active = hit-call score of the fitted dose curve at least 0.9, where 1 is the maximum; inactive = score below 0.9.

Chain of human Thyroid Receptor alpha (THRa1), THRA (gene 7067) (P10827 whole entry, looked up, the tested form may be a part): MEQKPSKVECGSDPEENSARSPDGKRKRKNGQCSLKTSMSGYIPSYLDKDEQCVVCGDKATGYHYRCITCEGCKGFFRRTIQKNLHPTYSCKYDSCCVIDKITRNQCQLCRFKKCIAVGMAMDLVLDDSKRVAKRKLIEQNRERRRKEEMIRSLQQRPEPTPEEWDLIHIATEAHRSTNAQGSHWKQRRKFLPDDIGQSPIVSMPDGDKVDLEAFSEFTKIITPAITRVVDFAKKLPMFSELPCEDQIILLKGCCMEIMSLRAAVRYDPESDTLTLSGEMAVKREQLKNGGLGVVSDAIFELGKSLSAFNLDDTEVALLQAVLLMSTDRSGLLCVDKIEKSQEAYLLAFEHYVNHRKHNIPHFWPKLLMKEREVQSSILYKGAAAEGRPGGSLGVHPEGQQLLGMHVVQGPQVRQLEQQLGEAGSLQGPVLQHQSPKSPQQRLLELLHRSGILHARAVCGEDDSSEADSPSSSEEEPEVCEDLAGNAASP
Chain of human Retinoid X Receptor beta (RXRb), RXRB (gene 6257) (P28702 whole entry, looked up): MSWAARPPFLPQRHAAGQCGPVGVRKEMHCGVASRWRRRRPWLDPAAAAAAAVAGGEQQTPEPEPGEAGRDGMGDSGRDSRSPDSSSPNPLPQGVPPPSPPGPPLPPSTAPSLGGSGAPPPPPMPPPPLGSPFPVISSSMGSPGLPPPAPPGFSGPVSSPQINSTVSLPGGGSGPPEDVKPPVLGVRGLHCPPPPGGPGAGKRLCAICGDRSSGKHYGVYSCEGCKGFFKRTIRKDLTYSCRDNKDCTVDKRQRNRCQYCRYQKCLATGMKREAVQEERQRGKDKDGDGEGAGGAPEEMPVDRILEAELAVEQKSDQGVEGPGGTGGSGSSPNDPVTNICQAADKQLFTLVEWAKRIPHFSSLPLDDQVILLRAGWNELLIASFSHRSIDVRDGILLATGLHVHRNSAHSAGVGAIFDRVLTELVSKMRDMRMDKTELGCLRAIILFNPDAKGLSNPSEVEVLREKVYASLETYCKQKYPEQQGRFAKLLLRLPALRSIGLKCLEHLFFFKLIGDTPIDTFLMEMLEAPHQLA
Chain of human Vitamin D Receptor (VDR), VDR (gene 7421) (P11473 whole entry, looked up, the tested form may be a part): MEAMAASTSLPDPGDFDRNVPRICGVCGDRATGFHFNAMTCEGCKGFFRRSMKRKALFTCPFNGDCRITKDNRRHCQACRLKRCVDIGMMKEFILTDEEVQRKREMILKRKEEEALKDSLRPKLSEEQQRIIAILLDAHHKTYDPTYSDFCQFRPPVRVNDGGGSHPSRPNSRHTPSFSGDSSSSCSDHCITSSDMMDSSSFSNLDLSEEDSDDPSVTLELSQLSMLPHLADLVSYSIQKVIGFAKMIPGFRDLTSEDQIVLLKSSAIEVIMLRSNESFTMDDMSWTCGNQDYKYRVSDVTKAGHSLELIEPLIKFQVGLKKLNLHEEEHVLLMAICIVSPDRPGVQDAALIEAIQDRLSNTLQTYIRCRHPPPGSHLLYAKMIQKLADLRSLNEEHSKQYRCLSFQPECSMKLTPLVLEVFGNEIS
Chain of Retinoic acid receptor RXR-alpha (Homo sapiens) (P19793 whole entry, looked up, the tested form may be a part): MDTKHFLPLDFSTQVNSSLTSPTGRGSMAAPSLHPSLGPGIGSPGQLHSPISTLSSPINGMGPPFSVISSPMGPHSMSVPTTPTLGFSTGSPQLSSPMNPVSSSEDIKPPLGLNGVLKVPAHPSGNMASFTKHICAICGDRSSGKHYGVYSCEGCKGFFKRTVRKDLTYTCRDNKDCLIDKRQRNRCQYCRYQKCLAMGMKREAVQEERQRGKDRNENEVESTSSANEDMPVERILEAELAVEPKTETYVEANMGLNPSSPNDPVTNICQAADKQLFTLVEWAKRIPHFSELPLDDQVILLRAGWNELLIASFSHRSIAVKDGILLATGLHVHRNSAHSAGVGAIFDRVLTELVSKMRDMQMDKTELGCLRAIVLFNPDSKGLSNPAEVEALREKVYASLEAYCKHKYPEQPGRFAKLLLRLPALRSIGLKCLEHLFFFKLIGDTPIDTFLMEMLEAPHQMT
Chain of E-selectin (Homo sapiens) (P16581 whole entry, looked up): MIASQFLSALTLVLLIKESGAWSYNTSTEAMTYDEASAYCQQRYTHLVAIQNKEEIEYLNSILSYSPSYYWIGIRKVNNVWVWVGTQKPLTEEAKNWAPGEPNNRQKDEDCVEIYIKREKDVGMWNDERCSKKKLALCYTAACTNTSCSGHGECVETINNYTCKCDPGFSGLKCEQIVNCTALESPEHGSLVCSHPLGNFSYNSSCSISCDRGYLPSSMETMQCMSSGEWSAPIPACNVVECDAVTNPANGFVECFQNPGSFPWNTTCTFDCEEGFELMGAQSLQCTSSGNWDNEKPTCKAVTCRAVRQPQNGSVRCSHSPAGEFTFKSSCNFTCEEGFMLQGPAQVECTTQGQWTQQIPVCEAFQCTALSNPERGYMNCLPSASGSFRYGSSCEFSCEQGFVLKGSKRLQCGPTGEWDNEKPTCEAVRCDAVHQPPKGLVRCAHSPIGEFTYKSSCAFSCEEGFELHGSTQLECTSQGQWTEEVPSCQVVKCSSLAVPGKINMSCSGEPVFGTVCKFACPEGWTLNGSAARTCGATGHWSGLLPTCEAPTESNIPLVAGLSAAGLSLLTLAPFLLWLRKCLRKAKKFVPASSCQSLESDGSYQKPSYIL
Chain of human RAR-related Orphan Receptor gamma (RORg), RORC (gene 6097) (P51449 whole entry, looked up, the tested form may be a part): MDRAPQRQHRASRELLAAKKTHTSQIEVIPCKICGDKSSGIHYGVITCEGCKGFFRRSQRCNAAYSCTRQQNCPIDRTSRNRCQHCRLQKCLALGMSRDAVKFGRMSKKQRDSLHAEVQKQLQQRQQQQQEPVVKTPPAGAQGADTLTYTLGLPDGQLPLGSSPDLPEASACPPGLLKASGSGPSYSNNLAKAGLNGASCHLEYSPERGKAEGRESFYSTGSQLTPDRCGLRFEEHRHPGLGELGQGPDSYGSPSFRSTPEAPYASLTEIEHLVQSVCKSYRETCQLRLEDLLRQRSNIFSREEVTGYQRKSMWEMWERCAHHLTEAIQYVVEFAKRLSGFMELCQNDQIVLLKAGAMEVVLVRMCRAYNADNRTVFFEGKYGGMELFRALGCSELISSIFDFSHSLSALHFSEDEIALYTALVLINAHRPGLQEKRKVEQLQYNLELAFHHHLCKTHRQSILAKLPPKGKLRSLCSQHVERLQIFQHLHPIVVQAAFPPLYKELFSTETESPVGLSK
Chain of human Retinoic Acid Receptor gamma (RARg), RARG (gene 5916) (P13631 whole entry, looked up, the tested form may be a part): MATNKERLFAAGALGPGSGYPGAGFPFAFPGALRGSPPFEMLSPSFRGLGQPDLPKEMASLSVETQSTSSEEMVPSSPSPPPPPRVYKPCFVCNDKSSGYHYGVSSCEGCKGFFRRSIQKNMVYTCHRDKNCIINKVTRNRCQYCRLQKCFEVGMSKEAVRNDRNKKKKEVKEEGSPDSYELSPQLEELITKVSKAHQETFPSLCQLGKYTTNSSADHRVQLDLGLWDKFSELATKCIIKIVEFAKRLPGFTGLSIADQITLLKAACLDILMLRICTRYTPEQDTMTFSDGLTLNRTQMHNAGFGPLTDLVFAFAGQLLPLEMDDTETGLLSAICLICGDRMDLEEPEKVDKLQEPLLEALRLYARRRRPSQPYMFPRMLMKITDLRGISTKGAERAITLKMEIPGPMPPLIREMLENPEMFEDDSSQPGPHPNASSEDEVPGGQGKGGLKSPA

Turning to `COC(=O)C(C)Oc1ccc(Oc2ccc(Cl)cc2Cl)cc1` (configuration not stated), the result in [1], in [2], in test [3], in [4], in [5] and in test [6] was inactive. Further, the outcome in test [7], in test [8], in [9], in test [10], in [11] and in test [12] was inactive. Also, the outcome in test [13], in [14], in test [15], in [16], in [17] and in test [18] was inactive. In addition, the outcome in test [19] was inactive. Also, the AC50 (usually the concentration at which the activity in the assay is half-maximal) was 25.4 µM (active) in [7]; 13.8 µM (active) in test [9]; 14 µM (active) and 20 µM (active) in [13]; 39 µM (active) in test [15].
For `COc1nc(C)nc(NC(=O)NS(=O)(=O)c2ccccc2Cl)n1`, the molecule was classed as inactive in test [1], in test [2], in test [3], in test [4], in test [5] and in test [6]. The result in test [7], in [9], in test [10], in test [11], in test [12] and in test [13] was inactive. For the same molecule, the result in test [14], in [15], in test [16], in test [17], in [18] and in test [19] was inactive.
With `C=CCC1=C(C)C(OC(=O)C2C(C=C(C)C)C2(C)C)CC1=O` (configuration not stated), the AC50 in test [1] was 1.75 µM (active); in [4], 22.1 µM (active); in [5], 30.3 µM (active) [middle of 4 runs]; in test [7], 33.1 µM (active) and 33.5 µM (active); in [9] it was 32.2 µM (active) and 28 µM (active) and 29.1 µM (active); in [10] it was 32.3 µM (active) [middle of 4 runs]. Also, the AC50 was 31.7 µM (active) in test [11]; 105 µM (active) in test [12]; 32.8 µM (active) [middle of 4 runs] in test [13]; 9.44 µM (active) and 7.51 µM (active) in test [14]; 39.4 µM (active) and 39 µM (active) in test [15]; 34.9 µM (active) and 33 µM (active) and 33.2 µM (active) in test [16]. In test [17], the AC50 was 32.7 µM (active) [middle of 4 runs]. The result in [1], in test [2], in test [3], in [4], in [20] and in test [6] was inactive. The result in test [11], in [12], in [14], in test [15], in [16] and in test [18] was inactive. Further, the outcome in test [19] was inactive.
`CCCC1COC(Cn2cncn2)(c2ccc(Cl)cc2Cl)O1` (configuration not stated): the molecule was called inactive in test [1], in [2], in [3], in [4], in test [20] and in [5]. In addition, the result in test [6], in test [7], in test [9], in test [10], in [11] and in test [12] was inactive. Also, the result in test [13], in test [14], in test [15], in test [16], in test [17] and in test [18] was inactive. Further, in [19], the outcome was inactive.
Take `COc1nc(C)nc(NC(=O)NS(=O)(=O)c2ccccc2CCC(F)(F)F)n1`: the call in test [1], in test [2], in [3], in test [4], in [20] and in test [5] was inactive. The outcome in test [6], in [7], in test [8], in test [9], in test [10] and in [11] was inactive. The outcome in [12], in test [13], in [14], in test [15], in test [16] and in test [17] was inactive. For the same molecule, the outcome in test [18] and in test [19] was inactive. Also, in test [9], the AC50 is 20 µM (active).
